# From the supplement of paper PMC11865577
# Counter-ions that a name gives are not always drawn.
# What was measured:
# Assay in all cases: normalised indicator fluorescence (fraction of RNA + indicator signal without compound); higher = less displacement of indicator (weaker competition)
# Conditions in all cases: compound concentration: 5 uM, 30 min
# [1] = tested on: SARS-CoV-2 low-rank motif (SARS-low)
# Outline: (§1)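 Values are ratios: indicator fluorescence, less a buffer-plus-indicator blank, over the RNA-plus-indicator signal with no compound, as the mean of two independent experiments. This displacement screen used TO-PRO-1 or TO-PRO-3 with RNA in 96-well plates, in 20 mM phosphate pH 7.0, 20 mM NaCl, 80 mM KCl. Compounds went in at about 5 uM final, and readings were taken after 30 min on an Infinite 200 PRO at 485 or 620 nm excitation.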
# [2] = tested on: hsa-mir-191 loop
# Outline: as §1
# [3] = tested on: hsa-mir-21 loop
# Outline: as §1
# [4] = tested on: hsa-mir-221 loop
# Outline: as §1
# [5] = tested on: hsa-mir-374a loop
# Outline: as §1
# [6] = tested on: hsa-mir-6850 loop
# Outline: as §1
# [7] = indicator: TO-PRO-1 0.1 uM, RNA concentration: 0.1 uM
# [8] = indicator: TO-PRO-3 0.5 uM, RNA concentration: 0.5 uM
smiles,measurement,setting,value
CCNC(=O)c1noc(-c2cc(Cl)c(O)cc2O)c1-c1ccc(OC)cc1,normalised indicator fluorescence,[1]; [7],1.27
same,normalised indicator fluorescence,[1]; [8],1.43
O=C1CCc2ccccc2C1 [Beta-Tetralone],normalised indicator fluorescence,[1]; [7],1.19
same,normalised indicator fluorescence,[1]; [8],1.2
CC1(C)C=Cc2c(ccc3c2OC[C@@H](c2ccc(O)cc2O)C3)O1 [Glabridin],normalised indicator fluorescence,[1]; [7],1.12
same,normalised indicator fluorescence,[1]; [8],1.2
CC(C)(O)[C@@H]1CC[C@](C)([C@H]2[C@@H](O)C[C@@]3(C)[C@@H]4C[C@H](O)[C@H]5C(C)(C)[C@@H](O[C@@H]6OC[C@@H](O)[C@H](O)[C@H]6O[C@@H]6O[C@H](CO)[C@@H](O)[C@H](O)[C@H]6O)CC[C@@]56C[C@@]46CC[C@]23C)O1 [Astragaloside III],normalised indicator fluorescence,[1]; [7],1.03
same,normalised indicator fluorescence,[1]; [8],0.988
COc1c(C)cnc(Cn2cnc3c(Cl)nc(N)nc32)c1C,normalised indicator fluorescence,[1]; [7],1.13
same,normalised indicator fluorescence,[1]; [8],1.17
O=C(O)/C=C/c1ccc(Cn2ccnc2)cc1 [Ozagrel],normalised indicator fluorescence,[1]; [7],1.09
same,normalised indicator fluorescence,[1]; [8],1.21
O=C1C[C@@H](c2ccc(O)cc2)Oc2cc(O)cc(O)c21 [Naringenin],normalised indicator fluorescence,[1]; [7],1.03
same,normalised indicator fluorescence,[1]; [8],1.12
C[S+]([O-])c1ccc(-c2nc(-c3ccc(F)cc3)c(-c3ccncc3)[nH]2)cc1 (configuration not stated),normalised indicator fluorescence,[1]; [7],1.04
same,normalised indicator fluorescence,[1]; [8],0.92
C[C@H]1[C@H](C)CC[C@]2(C(=O)O)CC[C@]3(C)C(=CC[C@@H]4[C@@]5(C)C[C@@H](O)[C@H](O)[C@@](C)(CO)[C@@H]5CC[C@]43C)[C@H]12 [Asiatic acid],normalised indicator fluorescence,[1]; [7],1.08
same,normalised indicator fluorescence,[1]; [8],0.985
CC1=C[C@]2(O)O[C@@]3(CC2=C(C)C)[C@@H](C)CC[C@@H]13 [Curcumenol],normalised indicator fluorescence,[1]; [7],1.11
same,normalised indicator fluorescence,[1]; [8],1.05
Cc1cc(NC(=O)c2cccc(NC(=O)/C=C/CN(C)C)c2)ccc1Nc1nccc(-c2cccnc2)n1,normalised indicator fluorescence,[1]; [7],0.999
same,normalised indicator fluorescence,[1]; [8],1.14
O=C(O)CCc1ccc(O)cc1O [Hydroumbellic acid],normalised indicator fluorescence,[1]; [7],1.15
same,normalised indicator fluorescence,[1]; [8],1.15
CN1CCN(c2ccc(C(=O)Nc3n[nH]c4ccc(Cc5cc(F)cc(F)c5)cc34)c(NC3CCOCC3)c2)CC1 [Entrectinib],normalised indicator fluorescence,[1]; [7],1.16
same,normalised indicator fluorescence,[1]; [8],1.39
COC(=O)C1=CC[C@@]23CC[C@@H]([C@@](C)(/C=C/C=C(\C)C(=O)O)OC2=O)[C@@]3(OC(C)=O)CC1 [Pseudolaric Acid B],normalised indicator fluorescence,[1]; [7],0.981
same,normalised indicator fluorescence,[1]; [8],1.27
O=C1c2c(O)cc(O)cc2OC(c2ccc(O)c(O)c2)C1O (configuration not stated) [Taxifolin],normalised indicator fluorescence,[1]; [7],1.25
same,normalised indicator fluorescence,[1]; [8],1.31
CC(C)c1cc(-c2n[nH]c(=O)n2-c2ccc3c(ccn3C)c2)c(O)cc1O [Ganetespib],normalised indicator fluorescence,[1]; [7],1.26
same,normalised indicator fluorescence,[1]; [8],1.28
CO[C@H]1/C=C/O[C@@]2(C)Oc3c(C)c(O)c4c(c3C2=O)C2=NC3(CCN(CC(C)C)CC3)NC2=C(NC(=O)/C(C)=C\C=C\[C@H](C)[C@H](O)[C@@H](C)[C@@H](O)[C@@H](C)[C@H](OC(C)=O)[C@@H]1C)C4=O [Rifabutin],normalised indicator fluorescence,[1]; [7],1.1
same,normalised indicator fluorescence,[1]; [8],1.16
CCOc1cc(C(=O)N2CCC(N3CCN(C)CC3)CC2)ccc1Nc1ncc2c(n1)N(C1CCCC1)c1ccccc1C(=O)N2C,normalised indicator fluorescence,[1]; [7],1.2
same,normalised indicator fluorescence,[1]; [8],1.03
Nc1ncnc2c1ncn2[C@@H]1O[C@H](CO)[C@@H](O)[C@@H]1O [Vidarabine],normalised indicator fluorescence,[1]; [7],1.11
same,normalised indicator fluorescence,[1]; [8],1.17
C[C@H]1[C@H](C)CC[C@]2(C(=O)O[C@@H]3O[C@H](CO[C@@H]4O[C@H](CO)[C@@H](O[C@@H]5O[C@H](C)[C@H](O)[C@@H](O)[C@H]5O)[C@H](O)[C@H]4O)[C@@H](O)[C@H](O)[C@H]3O)CC[C@]3(C)C(=CC[C@@H]4[C@@]5(C)C[C@@H](O)[C@H](O)[C@@](C)(CO)[C@@H]5CC[C@]43C)[C@H]12 [Asiaticoside],normalised indicator fluorescence,[1]; [7],1.05
same,normalised indicator fluorescence,[1]; [8],1.3
CCNC(=O)c1noc(-c2cc(C(C)C)c(O)cc2O)c1-c1ccc(CN2CCOCC2)cc1 [Luminespib],normalised indicator fluorescence,[1]; [7],1.01
same,normalised indicator fluorescence,[1]; [8],1.09
CCc1cc(C(N)=S)ccn1 [Ethinamide],normalised indicator fluorescence,[1]; [7],1.15
same,normalised indicator fluorescence,[1]; [8],1.12
CC1=CC(=O)c2c(O)cccc2C1=O [Plumbagin],normalised indicator fluorescence,[1]; [7],1.22
same,normalised indicator fluorescence,[1]; [8],1.02
same,normalised indicator fluorescence,[2]; [7],1.02
same,normalised indicator fluorescence,[2]; [8],1.01
same,normalised indicator fluorescence,[3]; [7],0.979
same,normalised indicator fluorescence,[3]; [8],0.979
same,normalised indicator fluorescence,[4]; [7],1.02
same,normalised indicator fluorescence,[4]; [8],1.05
same,normalised indicator fluorescence,[5]; [7],1.17
same,normalised indicator fluorescence,[5]; [8],1.15
same,normalised indicator fluorescence,[6]; [7],0.922
same,normalised indicator fluorescence,[6]; [8],1.01
CCc1oc2ccccc2c1C(=O)c1cc(Br)c(O)c(Br)c1 [Benzbromarone],normalised indicator fluorescence,[1]; [7],1.02
same,normalised indicator fluorescence,[1]; [8],1.4
NC(=O)N/N=C/c1ccc([N+](=O)[O-])o1 [Furacilin],normalised indicator fluorescence,[1]; [7],1.11
same,normalised indicator fluorescence,[1]; [8],1.05
COc1nc(-c2ccc3c(c2)OCO3)n(-c2ccc(NC(=O)CSc3ccccc3)cc2)n1 [SecinH3],normalised indicator fluorescence,[1]; [7],1.55
same,normalised indicator fluorescence,[1]; [8],0.816
Oc1ccc(-c2nc(-c3ccc(F)cc3)c(-c3ccncc3)[nH]2)cc1,normalised indicator fluorescence,[1]; [7],1.2
same,normalised indicator fluorescence,[1]; [8],1.23
O=c1cc(-c2ccccc2)oc2cc(O)c(O)c(O)c12 [Baicalein],normalised indicator fluorescence,[1]; [7],0.791
same,normalised indicator fluorescence,[1]; [8],0.739
CN(C)CCCN1c2ccccc2CCc2ccc(Cl)cc21 [Clomipramine hydrochloride],normalised indicator fluorescence,[1]; [7],1.07
same,normalised indicator fluorescence,[1]; [8],1.13
Fc1ccc(-c2nc3n(c2-c2ccncc2)CCS3)cc1,normalised indicator fluorescence,[1]; [7],1.3
same,normalised indicator fluorescence,[1]; [8],1.15
[I-].[K+] [Potassium iodide],normalised indicator fluorescence,[1]; [7],1.21
same,normalised indicator fluorescence,[1]; [8],1.29
C1CCN2C[C@@H]3C[C@@H](CN4CCCC[C@@H]34)[C@H]2C1 [(-)-Sparteine sulfate pentahydrate],normalised indicator fluorescence,[1]; [7],1.05
same,normalised indicator fluorescence,[1]; [8],0.993
C[C@H](CCC(=O)NCCS(=O)(=O)O)[C@H]1CC[C@H]2[C@@H]3[C@@H](O)C[C@@H]4C[C@H](O)CC[C@]4(C)[C@H]3CC[C@]12C [Tauroursodeoxycholic Acid],normalised indicator fluorescence,[1]; [7],1.21
same,normalised indicator fluorescence,[1]; [8],1.52
CCCC(C(=O)OCCN(CC)CC)(c1ccccc1)c1ccccc1 [Proadifen hydrochloride],normalised indicator fluorescence,[1]; [7],1.28
same,normalised indicator fluorescence,[1]; [8],1.04
Cc1c(F)cc(C(=O)NC2CC2)cc1-c1ccc(C(=O)NCC(C)(C)C)cn1 [Losmapimod],normalised indicator fluorescence,[1]; [7],1.24
same,normalised indicator fluorescence,[1]; [8],1.04
O=C(O)C(O)Cc1ccc(O)c(O)c1 (configuration not stated) [Sodium Danshensu],normalised indicator fluorescence,[1]; [7],0.934
same,normalised indicator fluorescence,[1]; [8],0.931
CC1(C)CC(=O)c2c(C(F)(F)F)nn(-c3ccc(C(N)=O)c(N[C@H]4CC[C@H](O)CC4)c3)c2C1,normalised indicator fluorescence,[1]; [7],1.02
same,normalised indicator fluorescence,[1]; [8],1.08
NNC(=O)c1ccncc1 [Isoniazid],normalised indicator fluorescence,[1]; [7],1.12
same,normalised indicator fluorescence,[1]; [8],1.13
Oc1cc(O)c2c(c1)O[C@H](c1ccc(O)c(O)c1)[C@@H](O)C2 [Cianidanol],normalised indicator fluorescence,[1]; [7],1.39
same,normalised indicator fluorescence,[1]; [8],1.17
O=CN1CC/C(=C/c2ccc3c(c2)OCO3)C1=O,normalised indicator fluorescence,[1]; [7],1.02
same,normalised indicator fluorescence,[1]; [8],1.08
N#Cc1c(NC(=O)c2cccc3ccccc23)sc2c1CCCC2,normalised indicator fluorescence,[1]; [7],1.03
same,normalised indicator fluorescence,[1]; [8],1.1
O=C(O)/C=C/c1ccc(Cn2ccnc2)cc1 [Ozagrel hydrochloride],normalised indicator fluorescence,[1]; [7],1.1
same,normalised indicator fluorescence,[1]; [8],1.09
O=c1c(O)c(-c2cc(O)c(O)c(O)c2)oc2cc(O)cc(O)c12 [Myricetin],normalised indicator fluorescence,[1]; [7],0.808
same,normalised indicator fluorescence,[1]; [8],0.0645
CC(=O)c1ccc(S(=O)(=O)NC(=O)NC2CCCCC2)cc1 [Acetohexamide],normalised indicator fluorescence,[1]; [7],0.998
same,normalised indicator fluorescence,[1]; [8],1.12
CN1CCN(c2nc(C3=C(c4c[nH]c5ccccc45)C(=O)NC3=O)c3ccccc3n2)CC1 [Sotrastaurin],normalised indicator fluorescence,[1]; [7],1.4
same,normalised indicator fluorescence,[1]; [8],1.29
Nc1c(Br)cc(Br)cc1CN[C@H]1CC[C@H](O)CC1 [Ambroxol],normalised indicator fluorescence,[1]; [7],0.985
same,normalised indicator fluorescence,[1]; [8],0.984
NC(=O)c1ccccc1Nc1ccnc(Nc2cccc(O)c2)n1,normalised indicator fluorescence,[1]; [7],1.1
same,normalised indicator fluorescence,[1]; [8],1.06
NC(=O)c1ccc(N(C(N)=O)c2c(F)cccc2F)nc1-c1ccc(F)cc1F,normalised indicator fluorescence,[1]; [7],1.28
same,normalised indicator fluorescence,[1]; [8],1.21
CC1(C)OC(=O)C=C[C@]2(C)[C@H]3CC[C@@]4(C)[C@H](c5ccoc5)OC(=O)[C@H]5O[C@]54[C@]3(C)C(=O)C[C@@H]12 [Obacunone],normalised indicator fluorescence,[1]; [7],1.14
same,normalised indicator fluorescence,[1]; [8],0.991
C[C@H]1Oc2cc(cnc2N)-c2c(nn(C)c2C#N)CN(C)C(=O)c2ccc(F)cc21 [Lorlatinib],normalised indicator fluorescence,[1]; [7],1.13
same,normalised indicator fluorescence,[1]; [8],1.23
N#CC(c1ccnc(OCc2ccc(CN3CCOCC3)cc2)n1)c1nc2ccccc2s1 (configuration not stated),normalised indicator fluorescence,[1]; [7],1.59
same,normalised indicator fluorescence,[1]; [8],0.556
CNC(=O)c1ccc(C)c(-n2c(C)cc(OCc3ccc(F)cc3F)c(Br)c2=O)c1,normalised indicator fluorescence,[1]; [7],1.01
same,normalised indicator fluorescence,[1]; [8],1.07
COc1ccc2c(c[n+](C)c3c4cc5c(cc4ccc23)OCO5)c1OC [Chelerythrine chloride],normalised indicator fluorescence,[1]; [7],1.46
same,normalised indicator fluorescence,[1]; [8],0.807
same,normalised indicator fluorescence,[2]; [7],0.626
same,normalised indicator fluorescence,[2]; [8],0.656
same,normalised indicator fluorescence,[3]; [7],0.586
same,normalised indicator fluorescence,[3]; [8],0.724
same,normalised indicator fluorescence,[4]; [7],0.568
same,normalised indicator fluorescence,[4]; [8],0.592
same,normalised indicator fluorescence,[5]; [7],1.01
same,normalised indicator fluorescence,[5]; [8],1.02
same,normalised indicator fluorescence,[6]; [7],0.335
same,normalised indicator fluorescence,[6]; [8],0.494
O=C(Nc1ccc2[nH]nc(-c3ccncc3)c2c1)[C@@H]1CCN(CC(=O)N2CCN(c3ccc(-c4ncccn4)cc3)CC2)C1,normalised indicator fluorescence,[1]; [7],1.11
same,normalised indicator fluorescence,[1]; [8],1.26
O=C(/C=C/C=C/c1ccc2c(c1)OCO2)N1CCCCC1 [Piperine],normalised indicator fluorescence,[1]; [7],1.02
same,normalised indicator fluorescence,[1]; [8],1.15
O=c1c(O)c(-c2ccccc2)oc2cc(O)cc(O)c12 [Galangin],normalised indicator fluorescence,[1]; [7],1.12
same,normalised indicator fluorescence,[1]; [8],1.28
